Assay results: PubChem BioAssay (EPA / NIEHS)
Activity calls are given as the source filed them. The calls were made as follows: active = hit-call score of the fitted dose curve at least 0.9, where 1 is the maximum; inactive = score below 0.9.

Experiment: STM_H9_OrnithineISnorm_perc: Stemina devTOX quickPredict H9 human embryonic stem cell (hESC)-based Assay for Ornithine (ORN) Metabolite Biomarker, Normalized (AID 2283712);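 also: ornithine released into spent medium during last day measured by mass spectrometry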
From the text: STM_H9_secretome utilizes undifferentiated H9 cells to measure relative changes in two metabolites, ornithine (ORN) and cystine (CYSS) in the secretome, targeting a critical drop in the ORN/CYSS ratio as a biomarker for developmental toxicity.STM_H9_OrnithineISnorm is one of 10 components calculated in the STM_H9_secretome assay. It measures the integrated area of the endogenous ornithine normalized to the spiked-in isotopically labeled standard and to the median value of the 0.1% DMSO neutral control treatment using UPLC-HRMS technology.Data from the assay component STM_H9_OrnithineISnorm_perc was analyzed at the assay endpoint STM_H9_OrnithineISnorm_perc in the positive analysis fitting direction relative to DMSO as the negative control and baseline of activity. Using a type of binding reporter, gain or loss-of-signal activity can be used to understand relative metabolite change.
H9 hESCs maintained in a pluripotent state were exposed to test compound for 72h with chemical replenishment with media replacement every 24h. Cell-conditioned media from the final 24-h treatment period was collected for analysis of the targeted biomarker, and cell viability of the corresponding cell layer was assessed. The chemical library was tested in blinded fashion. Each test plate included 1uM Methotrexate (MTX; Selleck Chemicals, Houston, Texas) as a positive reference, 5 nM MTX as a negative reference, 0.1% DMSO as the neutral (vehicle) control, and sample-level media blanks.H9 cell-conditioned media from the final 24-h treatment period was collected for analysis of the targeted biomarker and cell viability was measured from the corresponding cell layer. Cell viability was measured using the CellTiter-Fluor assay (Promega, Madison, Wisconsin) based on proteolytic cleavage of a substrate to fluorescent signal proportional to the number of living cells. The cell viability Relative Fluorescence Unit (RFU) was background corrected and normalized to mean RFU of the neutral control (0.1% DMSO). The collected H9-cell-conditioned media samples were processed for targeted biomarker analysis as described (Palmer et al., 2013). Briefly, spent media samples were deproteinized (40% acetonitrile) and processed for UPLC-HRMS. Data acquisition was performed using 4 separate UPLC-HRMS systems, consisting of an Agilent 1290 Infinity LC system (Agilent Technologies) interfaced with an Agilent high-resolution mass spectrometer (models G6520A, G6520B, G6530A, and G6224A). A Waters Acquity UPLC BEH Amide column (2.1mm x 50mm, 1.7lm particle size; Waters, Milford, Massachusetts) maintained at 40C was applied for separation of metabolites using a 6.5min solvent gradient with 0.1% formic acid in water and 0.1% formic acid in acetonitrile (1.0ml/min flow rate). Data were acquired using MassHunter Acquisition software (version B 04.00, Agilent Technologies). The extracted ion chromatogram (EIC) areas for ORN, CYSS, and their respective spike-in C13-standards were determined using the Agilent MassHunter Quantitative Analysis software, version B.05.00 or newer (Agilent Technologies), and data were normalized as described in Palmer et al. (2017).

Row | Compound | outcome | AC50
1 | Cc1[nH]c(=O)n(C(C)(C)C)c(=O)c1Cl | inactive | –
2 | CC(C)OC(=O)Nc1cccc(Cl)c1 | inactive | –
3 | CCOC1Oc2ccc(OS(C)(=O)=O)cc2C1(C)C (stereo not drawn) | – | 86.3 µM (active)
4 | C#CCN1C(=O)COc2cc(F)c(N3C(=O)C4=C(CCCC4)C3=O)cc21 | – | 84.1 µM (active)
5 | CC(C)(C)C(O)/C(=C\c1ccc(Cl)cc1Cl)n1cncn1 (stereo not drawn) | – | 69.4 µM (active)
6 | O=C(Nc1ccccc1)Nc1cnns1 | inactive | –
7 | Oc1cc(Cl)ccc1Oc1ccc(Cl)cc1Cl | – | 86.3 µM (active)
8 | O=S(=O)(O)C(F)(F)C(F)(F)C(F)(F)C(F)(F)C(F)(F)C(F)(F)C(F)(F)C(F)(F)F | inactive | –
9 | O=C(O)C(F)(F)C(F)(F)C(F)(F)C(F)(F)C(F)(F)C(F)(F)C(F)(F)F | inactive | –
10 | O=C(NC(=O)c1c(F)cccc1F)Nc1ccc(OC(F)(F)C(F)OC(F)(F)F)c(Cl)c1 (stereo not drawn) | inactive | –
11 | Oc1ccc(Cl)cc1Cc1ccccc1 | inactive | –
12 | O=S1OCC2C(CO1)C1(Cl)C(Cl)=C(Cl)C2(Cl)C1(Cl)Cl (stereo not drawn) | – | 36.1 µM (active)
13 | CCOCN(C(=O)CCl)c1c(C)cccc1CC | inactive | –
14 | CCC(C)Nc1c([N+](=O)[O-])cc(C(C)(C)C)cc1[N+](=O)[O-] (stereo not drawn) | inactive | –
15 | CC1(c2ccc(Oc3ccccc3)cc2)OC(=O)N(Nc2ccccc2)C1=O (stereo not drawn) | – | 4.54 µM (active)
16 | CC1(C)C(C=C(Cl)Cl)C1C(=O)OC(C#N)c1ccc(F)c(Oc2ccccc2)c1 (stereo not drawn) | inactive | –
17 | CC(C)(C)C(O)C(Oc1ccc(Cl)cc1)n1cncn1 (stereo not drawn) | inactive | –
18 | CCC(C)(NC(=O)c1cc(Cl)c(C)c(Cl)c1)C(=O)CCl (stereo not drawn) | – | 19.6 µM (active)
